Screens: PubChem BioAssay, National Center for Advancing Translational Sciences (NCATS)
Sm TGR block: qHTS Assay for the Inhibitors of Schistosoma Mansoni Peroxiredoxins. purified TGR, DTNB reduction, TNB absorbance 405 nm. Potency, µM (series often up to 114 µM), without a hit: top-dose activity change, negative = inhibition, actives largely listed as inhibitors. 360,000 tested, 3% active. AID 485364, 2010; further: potency means the concentration at half of the fitted maximal effect; on the % scale 0 is the no-effect control and ±100 the full control effect; nearly all actives have a fitted effect of over 60% in size
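First, TGR (20 nM dispensed) and NADPH were mixed with compound. Second, a 15 min room-temperature incubation followed. Third, further NADPH and then DTNB were added to start the reaction. Finally, TNB absorbance was monitored kinetically.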
Pf growth 48h: Primary qHTS for delayed death inhibitors of the malarial parasite plastid, 48 hour incubation; P. falciparum luciferase growth in erythrocytes, 48 h; 310,000 tested, 5.9% active; Potency, µM (highest dose often 28.7 µM), inactives show top-dose activity change, negative = inhibition, actives largely listed as inhibitors; further: potency means the concentration at half of the fitted maximal effect; on the % scale 0 is the no-effect control and ±100 the full control effect
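Luciferase-expressing P. falciparum in infected erythrocytes (2% hematocrit, 0.1% parasitemia final) in RPMI 1640/0.5% Albumax were exposed to compound for 48 hours at 37 C, 5% CO2; growth read as luminescence.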
Pf growth 96h: Primary qHTS for delayed death inhibitors of the malarial parasite plastid, 96 hour incubation; P. falciparum luciferase reporter growth, 96 h; Potency, µM (doses to about 28.7 µM), without a hit: at the top dose activity change, negative = inhibition, hits mostly inhibitors; 320,000 tested, 6.9% active; further: potency means the concentration at half of the fitted maximal effect; on the % scale 0 is the no-effect control and ±100 the full control effect
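Readout is luminescence from an integrated firefly luciferase in P. falciparum. Red cells, 2% hematocrit and 0.05% parasitemia final, were cultured with compound through two parasite generations (96 hours) at 37 C, 5% CO2.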
SARS PLpro yeast: qHTS of Yeast-based Assay for SARS-CoV PLP | S. cerevisiae expressing SARS-CoV PLpro, growth rescue | Potency, µM (series often up to 32.9 µM), without a hit: at the top dose activity, positive = growth rescue, most hits filed as activators | 330,000 tested, 0.19% active | AID 485353, 2010; calls by dose curve; further: potency means the concentration at half of the fitted maximal effect; 0% is about no effect; nearly all actives have a fitted effect of over 55% in size
HCV inhibitor: qHTS Assay for Inhibitors of Hepatitis C Virus (HCV) | Huh7.5.1 HCVcc-Cre infection, luciferase reporter, 44 h | Potency, µM (titrated, usually from 41.8 µM), for inactives: at the top dose activity change, negative = inhibition, most hits filed as inhibitors | 340,000 tested, 3.4% active | AID 651820, 2012; further: potency means the concentration at half of the fitted maximal effect; on the % scale 0 is the no-effect control and ±100 the full control effect
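Reporter virus HCVcc-Cre (~0.5 moi) infects cells exposed to compound; seeding density 1,000 cells/well with 4 h settling beforehand. Luminescence, 15 sec read, taken 44 h post-infection following a 15 min RT substrate incubation.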
HCMV inh: qHTS Assay for inhibitors of the human cytomegalovirus (HCMV) | activity change, negative = inhibition, % at 57.5 µM | 410,000 tested, 4.5% active | HFF cells, HCMV-luciferase reporter, 72 h; active compounds read low | AID 1259415, 2018; in the data active means activity change below about -60%; inconclusive means no clear call, values can overlap the other calls; inactive means above about -39%; further: on the % scale 0 is the no-effect control and ±100 the full control effect
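Cell-based, HFFs, 1000 cells/well, 16 h 37C; cpds in DMSO + HCMV-luc, MOI 1 PFU/cell; 72 h 37C; OneGlo luminescence after 5 min RT; norm. to buffer vs Salinomycin 10uM.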
Starred values were filed as active, the others as inactive; ? = inconclusive; nt = no result given; [ ] = another dose, or the depositor's remark. Only some compounds are listed: those with a hit (about 15% of all), similar ones and a draw of the others. Unless noted, the call rests on the fitted dose curve; in most records, active means well fitted curve in the direction sought with a large enough effect; inconclusive means small, poorly fitted or top-dose-only effect, or another doubt; inactive means no such curve, though single readings can be large; an effect the other way counts as inactive or inconclusive.

SMILES | Sm TGR block | Pf growth 48h | Pf growth 96h | SARS PLpro yeast | HCV inhibitor | HCMV inh
COc1ccc(-c2ccc3c(c2)S(=O)(=O)c2cccc(C(=O)NC[C@@H]4CCCO4)c2C3=O)cc1OC | ? | 13µM* | ? | -3% | ? | 17
O=C(CN1C(=O)/C(=C/c2ccccc2)SC1=S)NC1CCS(=O)(=O)C1 (stereo unspecified) | 5% | 23% | 18% | ? | -2% | -13
Cc1c(CN2CCC(C(=O)Nc3ccc(Oc4ccccc4)nc3)CC2)cnn1C | 2% | -11% | ? | 6% | -30% | ?
CC(C)(C)c1ccc2c(c1)N(CC(=O)N1CCCC1)C(=O)CO2 | 0% | 12µM* | -30% | 1% | -3% | 4
Cc1oc(C)c2c(=O)cc(-c3ccc4c(c3)OCO4)cc(OC(=O)c3ccccc3Br)c12 | 45µM* | nt | nt | nt | nt | 7
O=C(Cn1c(=O)oc2ccccc21)Nc1n[nH]c(=S)s1 | 2% | 26% | -2% | 3% | 8% | 8
CC(C)(C)Nc1c(-c2ccc(O)cc2)nc2ccc(Cl)cn12 | ? | 10µM* | 16% | 1% | 3% | -7
C/C(=N\NC(=O)C(c1ccccc1)c1ccccc1)c1ccccn1 | 4% | 2.3µM* | 2.3µM* | -1% | 11µM* | -99*
CC(CNC(=O)C1CCCN(S(=O)(=O)N2CCOCC2)C1)c1ccccc1 (stereo unspecified) | -2% | ? | ? | nt | 22% | -22
CCOC(=O)c1sc(NC(=O)CSc2nnnn2-c2ccc(C)cc2)c(C(=O)OCC)c1C | 5% | ? | 5.2µM* | 0% | ? | 61
COc1cc(C(=O)NCc2ccc3c(c2)OCO3)c([N+](=O)[O-])cc1OC | 1% | 3% | ? | 0% | 8% | 30
CC(C)c1cnc2c(c1SCC(=O)N1CCCCC1)c(=O)n(C)c(=O)n2C | 5% | nt | nt | nt | nt | 23
Cc1cc(Sc2nnc(/N=C/N(C)C)s2)c2ccccc2n1 | 3.5µM* | ? | ? | -3% | ? | -106*
COc1ccccc1CNC(=O)c1cc(-c2cccnc2)nc2ccccc12 | 8% | 10µM* | -10% | -4% | ? | -18
O=C1CSC(=S)N1c1ccc(F)cc1 | 2% | -4% | 19% | -1% | nt | nt
CCc1ccccc1Oc1nc(NCc2ccccc2)nc2ccsc12 | nt | nt | nt | nt | nt | -22
Cc1ccc(C(=O)Oc2ccc(Cl)c3cccnc23)cc1[N+](=O)[O-] | 11% | 13µM* | ? | -20% | -1% | -5
CCCCCCC(=O)N1C/C=C\C(c2ccc(OC)cc2)N(Cc2ccc(F)cc2)C(=O)[C@H]1Cc1ccccc1 (stereo partly specified) | -29% | 9.3µM* | 7.4µM* | -9% | -20%[8.37 µM] | -93*
Cc1cc(C)c(S(=O)(=O)N2CCOC2CNC(=O)C(=O)NCCN(C)C)c(C)c1 (stereo unspecified) | -3% | 24% | 15% | 3% | 24% | 18
COc1ccc(C(=O)NCC(c2cccnc2)N2CCN(c3ccccc3F)CC2)cc1OC (stereo unspecified) | 4% | nt | nt | nt | nt | -10
O=S1(=O)N[C@@H](Cc2ccccc2)COc2cccc(N3CCN(Cc4ccccc4F)CC3)c21 | nt | nt | nt | nt | nt | -23
O=C(O)CNc1ccc(S(=O)(=O)C(F)(F)F)cc1[N+](=O)[O-] | 8% | 21% | -10% | 0% | 21% | 3
Cc1ccc(-n2cc(CN(C)Cc3nccn3C)c(-c3ccc(F)cc3)n2)cc1 | -8% | 8.3µM* | -18% | 0% | -18% | ?
CC(=O)Nc1ccc(-c2ccc(NC(C)=O)cc2)cc1 | 0% | 2% | 6% | 1% | 8% | 20
COc1ccccc1CNC(=O)COC(=O)c1nccnc1N | 1% | 22% | 11% | 8% | 10% | 64
SMILES | Sm TGR block | Pf growth 48h | Pf growth 96h | SARS PLpro yeast | HCV inhibitor | HCMV inh
O=C(NCCCn1ccnc1)c1csc2ccccc12 | 7% | -14% | 10µM* | -2% | -1% | -20
Cc1ccc(-c2nc3ccccc3n2C)o1 | 16µM* | nt | 11% | -29% | -50% | 59
O=C(NCC1CCN(c2ccc(S(=O)(=O)N3CCOCC3)cc2)CC1)c1cccc(Cl)c1 | 0% | nt | 12µM* | 3% | ? | ?
O=C(CN1CCN(S(=O)(=O)c2ccc(Cl)cc2)CC1)N1CCCC1 | -13% | 1% | 5% | -3% | 17% | -15
COc1ccc(C(CNC(=O)CNC(=O)c2ccccc2Cl)N2CCCC2)cc1 (stereo unspecified) | -14% | ? | ? | -2% | 26% | -18
CCOc1ccc(/C=C/C(=O)OCC(=O)NCCc2ccc(OCC)c(OCC)c2)cc1OC | 11% | ? | ? | -2% | 7.9µM* | -5
O=C(c1cccc(S(=O)(=O)N2CCN(c3ccc(F)cc3)CC2)c1)N1CCN(c2ccccc2O)CC1 | nt | nt | nt | nt | ? | -31
Cc1ccc(Cl)cc1N1CCN(C(=O)CCCn2c(=O)[nH]c3ccc(Br)cc3c2=O)CC1 | -3% | nt | nt | nt | nt | ?
COc1ccccc1N(CC(=O)Nc1cc(C)cc(C)c1)S(C)(=O)=O | -2% | nt | nt | nt | nt | -27
COc1ccc(S(=O)(=O)n2nc(OC(=O)c3ccccc3)cc2N)cc1 | -28% | -7% | ? | -4% | 6% | 99
COc1cccc(NC(=S)NCc2cccnc2)c1 | 45µM* | 4% | ? | 0% | 9% | -10
O=C(CNC(=O)C1CCCCC1)NCc1ccco1 | ? | 7% | 21% | 0% | 12% | -23
O=C(C1CC1)N(CCN(C(=O)C1CC1)c1ccccc1)c1ccccc1 | 1% | 0.0026µM* | -6% | -3% | -13% | -15
Cc1ncc(CO)c2c1Oc1nc(-c3ccccc3)nc(SCC(=O)Nc3cccc(O)c3)c1C2 | -13% | 9.3µM* | -3% | 1% | ? | -3
COc1ccc(N2CCN(C3CCCN(Cc4cccc(C(C)=O)c4)C3)CC2)cc1 (stereo unspecified) | 4% | ? | ? | 0% | -7% | 22
O=C(c1ccccn1)N1CCN(S(=O)(=O)c2ccccc2)CC1 | 1% | -3% | 3% | 0% | 7% | -94*
O=C1/C(=C/c2cccnc2)Sc2ccccc21 | 6% | ? | 7.4µM* | -13% | 10% | 74
COc1cccc(CCNC(=O)CCc2nnc(-c3cc(C)oc3C)o2)c1 | ? | -15% | -16% | -3% | 8% | -15
